HEK293 tox: Cytotoxic Profiling in HEK 293 Cell Line of Diverse Libraries Using Quantitative High-Throughput Screening | HEK 293 viability, ATP luminescence (CellTiter-Glo), 48-72 h | Potency, µM (doses to about 115 µM), most hits filed as inhibitors | 94,000 compounds, 6.6% hits | AID 1345083, 2018; note: nearly all actives have a fitted effect of over 60% in size
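HEK 293 cells seeded at 250 cells/well were exposed to compound for 48 or 72 hr at 37 degree Celsius. Viability taken as ATP content by CellTiter-Glo luminescence.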
NPR1 antag: Natriuretic polypeptide receptor (hNpr1) antagonism - Primary qHTS. Potency, µM (titrated, usually from 46.3 µM), actives largely listed as inhibitors. HEK293 hNpr1 GloSensor cGMP, ANP-stimulated luminescence. 76,000 compounds, 1.6% hits. Atrial natriuretic peptide receptor 1 (Homo sapiens), P16066; calls by dose curve; note: nearly all actives have a fitted effect of over 60% in size
Target sequence (P16066 whole entry, looked up): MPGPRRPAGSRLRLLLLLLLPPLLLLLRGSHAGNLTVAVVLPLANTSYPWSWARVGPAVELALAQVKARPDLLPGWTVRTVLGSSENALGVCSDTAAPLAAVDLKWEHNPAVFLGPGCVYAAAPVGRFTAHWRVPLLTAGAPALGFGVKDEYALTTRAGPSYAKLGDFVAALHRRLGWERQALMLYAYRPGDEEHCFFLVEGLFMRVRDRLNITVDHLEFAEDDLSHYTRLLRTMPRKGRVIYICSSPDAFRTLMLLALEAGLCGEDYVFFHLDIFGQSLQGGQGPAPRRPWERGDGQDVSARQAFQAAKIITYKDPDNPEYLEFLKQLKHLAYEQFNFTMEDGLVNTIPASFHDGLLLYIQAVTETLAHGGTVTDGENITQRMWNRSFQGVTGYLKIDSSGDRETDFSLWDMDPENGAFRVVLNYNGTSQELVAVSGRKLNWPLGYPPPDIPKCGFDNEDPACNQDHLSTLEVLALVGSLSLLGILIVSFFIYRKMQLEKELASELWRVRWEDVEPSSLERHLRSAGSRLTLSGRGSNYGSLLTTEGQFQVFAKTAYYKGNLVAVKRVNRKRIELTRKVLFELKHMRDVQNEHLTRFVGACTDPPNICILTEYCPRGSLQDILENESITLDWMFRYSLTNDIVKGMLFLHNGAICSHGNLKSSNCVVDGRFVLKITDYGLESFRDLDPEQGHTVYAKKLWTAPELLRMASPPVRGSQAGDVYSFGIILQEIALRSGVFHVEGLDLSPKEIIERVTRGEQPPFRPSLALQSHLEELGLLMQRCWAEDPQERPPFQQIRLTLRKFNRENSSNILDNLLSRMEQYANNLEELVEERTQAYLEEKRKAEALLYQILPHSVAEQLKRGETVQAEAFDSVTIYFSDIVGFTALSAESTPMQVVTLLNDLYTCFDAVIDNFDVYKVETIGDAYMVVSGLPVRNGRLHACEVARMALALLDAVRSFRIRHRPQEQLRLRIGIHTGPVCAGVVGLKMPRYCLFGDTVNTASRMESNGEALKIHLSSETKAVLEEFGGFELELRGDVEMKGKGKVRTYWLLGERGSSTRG
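Compound pre-incubated 30 min at room temperature on GloSensor-loaded HEK293 cells stably carrying hNpr1 and the pGS-40F cGMP biosensor. Stimulation uses hNppA at 0.1 nM final; luminescence is taken at baseline and 20 min post-agonist.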
GPT2 inhibitor: Primary qHTS assay for inhibitors of Glutamate pyruvate transaminase 2 (GPT2) | Alanine aminotransferase 2 (Homo sapiens), Q8TD30 | Recombinant GPT2, coupled pyruvate oxidase/HRP Amplex Red fluorescence | Potency, µM (top dose mostly 57.7 µM), most hits filed as inhibitors | 100,000 compounds, 0.25% hits; note: nearly all actives have a fitted effect of over 60% in size
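Recombinant GPT2 (10ng/uL) with 250uM a-KG and 2mM L-alanine, 30 min at room temperature, in HEPES pH 7.5 buffer. Pyruvate detected by pyruvate oxidase/HRP/Amplex Red fluorescence after 30 min in the dark; AOA (50uM) as positive control.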
Luciferase inh: Firefly luciferase inhibition profiling of diverse chemical library using quantitative high-throughput screening. purified P. pyralis luciferase, luminescence, biochemical. Potency, µM (top dose mostly 115 µM), usual class: inhibitors. 76,000 compounds, 2.5% hits. AID 1347043, 2019; note: nearly all actives have a fitted effect of over 65% in size
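Inhibitors were tested against purified firefly luciferase in a biochemical, low-substrate format (both substrates at 10uM) and luminescence measured with a CCD imager.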
3T3 cytotox: Cytotoxic Profiling in NIH 3T3 Cell Line of Diverse Libraries Using Quantitative High-Throughput Screening; NIH 3T3 viability, CellTiter-Glo ATP luminescence, 48-72 h; Potency, µM (top dose mostly 96.7 µM), usual class: inhibitors; 94,000 compounds, 4.3% hits; note: nearly all actives have a fitted effect of over 55% in size
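ATP-dependent luminescence (CellTiter-Glo) served as the viability signal for NIH 3T3 cells treated with compound for 48 or 72 hr at 37 °C.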
A number is an active result; ! = not confirmed by another sample; [ ] = another dose, or the depositor's remark. Rows were chosen to be rich in hits. Some 10% of all compounds tested hit in one or more screens of this group. Unless noted, calls come from the whole dose curve; as a rule, active = well fitted curve in the direction sought with a large enough effect; inconclusive = small, poorly fitted or top-dose-only effect, or another doubt; inactive = no such curve, though single readings can be large; an effect the other way counts as inactive or inconclusive.

How did CCOC(=O)C1CCN(C(=O)c2ccc3nnc(-c4cc(C(F)(F)F)cc(C(F)(F)F)c4)n3c2)CC1 do in these assays?
HEK293 tox: inconclusive; GPT2 inhibitor: inactive; 3T3 cytotox: inactive

How did COC(=O)[C@H](Cc1ccc(OC)cc1)NC(=O)[C@@H]1CN(C(=O)NC(C)C)CCN1S(C)(=O)=O do in these assays?
HEK293 tox: inactive; NPR1 antag: inactive; GPT2 inhibitor: inactive; Luciferase inh: inactive; 3T3 cytotox: inactive

How did C=C1C(=O)OC2/C=C(\C)CC/C=C(\C=O)C(OC)C(OC(=O)C(C)CC)C12 (configuration not stated) do in these assays?
GPT2 inhibitor: inactive

How did COc1ccc(-c2ccc(NC(=O)c3cccc(Cl)c3)cc2)nn1 do in these assays?
HEK293 tox: inactive; 3T3 cytotox: inactive

How did CC1(C)C(=O)N(CC2CCOCC2)[C@H]2CN(Cc3cccs3)C[C@@H]2[S+]1(=O)[O-] do in these assays?
HEK293 tox: inactive; NPR1 antag: inactive; GPT2 inhibitor: inactive; Luciferase inh: inactive; 3T3 cytotox: 79µM

What do the screens show for `O=C(c1ccc2nnc(Cc3ccc(Cl)cc3)n2c1)N1CCOCC1`?
HEK293 tox: inactive; GPT2 inhibitor: inactive; 3T3 cytotox: inactive

How did CNC(=O)C1CCN(Cc2ccccc2-c2cccnc2)CC1 do in these assays?
HEK293 tox: inactive; GPT2 inhibitor: inactive; 3T3 cytotox: inactive

What do the screens show for `O=C(Cc1ccccc1)Nc1cc(-c2cccnc2)nn1-c1ccccc1`?
HEK293 tox: inconclusive; GPT2 inhibitor: inactive; 3T3 cytotox: inconclusive

How did CC(C)NC(=O)N1CCN(c2nccc(Nc3ccccc3Cl)n2)CC1 do in these assays?
HEK293 tox: inconclusive; GPT2 inhibitor: inactive; 3T3 cytotox: 35.5µM

What do the screens show for `c1cncc(Nc2cc3c(cn2)CN(Cc2c[nH]c4ccccc24)CCN3)c1`?
HEK293 tox: 112µM; NPR1 antag: inactive; GPT2 inhibitor: inactive; Luciferase inh: inconclusive; 3T3 cytotox: inconclusive

Results for O=C(Nc1ccccc1)Nc1cccc(-c2nnc3n2CCCC3)c1 ?
HEK293 tox: inactive; NPR1 antag: inactive; GPT2 inhibitor: inactive; Luciferase inh: inactive; 3T3 cytotox: inactive

Results for C#CCNC(=O)C1CCCN(Cc2cccc(-c3cccs3)c2)C1 (configuration not stated) ?
HEK293 tox: inconclusive; GPT2 inhibitor: inactive; 3T3 cytotox: inconclusive

What do the screens show for `COC(=O)c1cccc(NC(=S)N[C@H]2CO[C@H]3[C@@H]2OC[C@H]3OC(=O)Nc2cccc3ccccc23)c1`?
HEK293 tox: inconclusive; NPR1 antag: inconclusive; GPT2 inhibitor: inactive; Luciferase inh: inactive; 3T3 cytotox: inconclusive

Results for CCOCCOC1CCN(C(=O)c2cccc3[nH]ccc23)CC1 ?
HEK293 tox: inactive; NPR1 antag: inactive; GPT2 inhibitor: inactive; Luciferase inh: 35µM; 3T3 cytotox: inactive

What do the screens show for `COc1cc(C)c(CN2CCCn3nc(C(=O)N4CCCC4)cc3C2)cc1C`?
HEK293 tox: 45µM; NPR1 antag: inactive; GPT2 inhibitor: inactive; Luciferase inh: inactive; 3T3 cytotox: 45µM

Results for Oc1ccc(-c2nc(C3CC3)nc3c2CCN(Cc2ccccc2C(F)(F)F)CC3)cc1 ?
HEK293 tox: 32µM; NPR1 antag: inactive; GPT2 inhibitor: inactive; Luciferase inh: inactive; 3T3 cytotox: 32µM

How did COC1CN(c2cccc(F)c2)C12CCN(C(=O)CC1CCCCC1)CC2 (configuration not stated) do in these assays?
HEK293 tox: 45µM; NPR1 antag: inactive; GPT2 inhibitor: inactive; Luciferase inh: inactive; 3T3 cytotox: inconclusive

Results for CCn1c(=O)c2ccnn2c2ccc(C(=O)Nc3ccc(C)c(F)c3)cc21 ?
HEK293 tox: 44.7µM; NPR1 antag: inactive; GPT2 inhibitor: inactive; Luciferase inh: inactive; 3T3 cytotox: inactive

How did Cc1cccc(-c2cccc(CN3CCC(NC(=O)c4ccc(F)cc4)CC3)c2)c1 do in these assays?
HEK293 tox: inconclusive; GPT2 inhibitor: inactive; 3T3 cytotox: inconclusive

Results for Cc1ccc(C(=O)N2CCC3(CC2)CCN(CCc2ccccc2)c2ccccc2O3)cc1 ?
HEK293 tox: inconclusive; NPR1 antag: inactive; GPT2 inhibitor: inactive; Luciferase inh: inactive; 3T3 cytotox: 39.8µM

What do the screens show for `COc1ccc(C(=O)N2CCC3(CC2)Cc2ccccc2NC3=O)cc1`?
HEK293 tox: 22µM; NPR1 antag: inactive; GPT2 inhibitor: inactive; Luciferase inh: inactive; 3T3 cytotox: 35µM

How did CN1CCC(Cc2ccc(C(=O)NCC3CCCCC3)cc2)CC1 do in these assays?
HEK293 tox: inconclusive; NPR1 antag: inactive; GPT2 inhibitor: inactive; Luciferase inh: inconclusive; 3T3 cytotox: 40µM

What do the screens show for `COCc1ncc(C)n1C1CCN(C(=O)CCc2c[nH]c3ccccc23)C1` (configuration not stated)?
HEK293 tox: inactive; GPT2 inhibitor: inactive; 3T3 cytotox: inactive

How did O=C(NCC1Cn2cccc2CN1Cc1ccccc1)c1n[nH]c2ccccc12 (configuration not stated) do in these assays?
HEK293 tox: inconclusive; NPR1 antag: inactive; GPT2 inhibitor: inactive; Luciferase inh: 14.1µM; 3T3 cytotox: inconclusive

What do the screens show for `O=C1CC2(CCN(Cc3ccc(C(F)(F)F)cc3)CC2)Oc2ccccc2N1`?
HEK293 tox: 45µM; NPR1 antag: inactive; GPT2 inhibitor: inactive; Luciferase inh: inactive; 3T3 cytotox: inconclusive

Results for Cc1cc(C)cc(-c2ccc(CN3CCCC(N[S+](C)(=O)[O-])C3)cc2)c1 (configuration not stated) ?
HEK293 tox: 39.8µM; GPT2 inhibitor: inconclusive; 3T3 cytotox: inconclusive

How did CCOC(=O)C1CCN(C(=O)c2nc3sccn3c2-c2ccc(C(F)(F)F)cc2)CC1 do in these assays?
HEK293 tox: inactive; GPT2 inhibitor: inactive; 3T3 cytotox: inconclusive

Results for COCCCNC(=O)c1nc2cccnc2n(CCc2ccccc2)c1=O ?
HEK293 tox: inactive; GPT2 inhibitor: inactive; 3T3 cytotox: inactive

Results for Cc1ccc(C2Cn3nnc(C(=O)N4CCC(C(=O)NCC(C)c5ccccc5)CC4)c3CO2)cc1 (configuration not stated) ?
HEK293 tox: inactive; NPR1 antag: inactive; GPT2 inhibitor: inactive; Luciferase inh: 32µM; 3T3 cytotox: inactive

Results for O=C1CCCCC(C(=O)N2CCN(c3ccccn3)CC2)N1 (configuration not stated) ?
HEK293 tox: inactive; GPT2 inhibitor: inactive; 3T3 cytotox: inactive

How did CNC(=O)[C@@H]1C[C@H](Oc2ccccc2)CN1C(=O)Cn1nc(C(F)(F)F)cc1C do in these assays?
HEK293 tox: inactive; NPR1 antag: inactive; GPT2 inhibitor: inactive; Luciferase inh: inactive; 3T3 cytotox: inactive

How did C=CCCC(=O)N1[C@@H](c2ccco2)[C@@H](C(=O)OCC)C[C@]12CCCCN(CCOC)C2=O do in these assays?
HEK293 tox: inconclusive; 3T3 cytotox: inactive

High-throughput results as filed in PubChem BioAssay.
